Residue numbers refer to the chain shown, from its start.
Legend:
Assay in all cases: PBM; 200 nM protein, PBS
Details in all cases: dsDNA, one strand shown
NKX2-5 [1] = molecular target: NKX2-5 (Homo sapiens, UniProt P52952 125-210, R139K)
NKX2-4 [2] = molecular target: T1, NKX2-4 (Homo sapiens, UniProt Q9H2Z4 175-261, P217L)
T1 sequence: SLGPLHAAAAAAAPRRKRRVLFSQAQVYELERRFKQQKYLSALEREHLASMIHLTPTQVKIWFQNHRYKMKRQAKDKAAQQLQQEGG

NKX2-4 [3] = molecular target: T2, NKX2-4 (Homo sapiens, UniProt Q9H2Z4 175-261, T231S)
T2 sequence: T1 sequence with L43P, T57S

NKX2-4 [4] = molecular target: T3, NKX2-4 (Homo sapiens, UniProt Q9H2Z4 175-261)
T3 sequence: T1 sequence with L43P

NKX2-6 [5] = molecular target: T4, NKX2-6 (Homo sapiens, UniProt A6NCS4 118-204, R150C)
T4 sequence: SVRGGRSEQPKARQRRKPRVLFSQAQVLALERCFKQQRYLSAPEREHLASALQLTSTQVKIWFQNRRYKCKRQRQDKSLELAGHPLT

NKX2-6 [6] = molecular target: T5, NKX2-6 (Homo sapiens, UniProt A6NCS4 118-204)
T5 sequence: T4 sequence with C33R

NKX2-4 [7] = molecular target: T6, NKX2-4 (Homo sapiens, UniProt Q9H2Z4 175-261, R246Q)
T6 sequence: T1 sequence with L43P, R72Q

NKX2-6 [8] = molecular target: T7, NKX2-6 (Homo sapiens, UniProt A6NCS4 118-204, F151L)
T7 sequence: T4 sequence with C33R, F34L

NKX2-5 [9] = molecular target: NKX2-5 (Homo sapiens, UniProt P52952 125-210)
Chain of NKX2-5 (Homo sapiens, UniProt P52952 125-210) (P52952 125-210): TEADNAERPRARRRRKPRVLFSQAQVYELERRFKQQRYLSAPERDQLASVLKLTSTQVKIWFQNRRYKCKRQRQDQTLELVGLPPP

VENTX [10] = molecular target: T8, VENTX (Homo sapiens, UniProt O95231 78-163, R121Q)
T8 sequence: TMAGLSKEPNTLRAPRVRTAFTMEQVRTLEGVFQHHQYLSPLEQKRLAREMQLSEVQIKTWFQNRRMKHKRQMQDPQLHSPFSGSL

VENTX [11] = molecular target: T9, VENTX (Homo sapiens, UniProt O95231 78-163)
T9 sequence: T8 sequence with Q44R

VENTX [12] = molecular target: T10, VENTX (Homo sapiens, UniProt O95231 78-163, Y115F)
T10 sequence: T8 sequence with Y38F, Q44R

NKX3-2 [13] = molecular target: NKX3-2 (Homo sapiens, UniProt P78367 192-278, P234S)
Chain of NKX3-2 (Homo sapiens, UniProt P78367 192-278, P234S) (P78367 192-278 P234S): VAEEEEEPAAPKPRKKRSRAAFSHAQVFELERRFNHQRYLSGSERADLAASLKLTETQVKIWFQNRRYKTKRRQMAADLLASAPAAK

NKX3-2 [14] = molecular target: NKX3-2 (Homo sapiens, UniProt P78367 192-278)
Chain of NKX3-2 (Homo sapiens, UniProt P78367 192-278) (P78367 192-278): as the sequence (P78367 192-278 P234S) above, with S43P counted along it

Chain of NKX2-5 (Homo sapiens, UniProt P52952 125-210, R139K) (P52952 125-210 R139K): as the sequence (P52952 125-210) above, with R15K counted along it

Sequence	binding signal (NKX2-5 [1])	binding signal (NKX2-4 [2])	binding signal (NKX2-4 [3])	binding signal (NKX2-4 [4])	binding signal (NKX2-6 [5])	binding signal (NKX2-6 [6])	binding signal (NKX2-4 [7])	binding signal (NKX2-6 [8])	binding signal (NKX2-5 [9])	binding signal (VENTX [10])	binding signal (VENTX [11])	binding signal (VENTX [12])	binding signal (NKX3-2 [13])	binding signal (NKX3-2 [14])
ATACTTGA	12.4 upbm affinity estimate (log intensity, higher = more binding, comparable within an allelic series)	12.6 upbm affinity estimate (log intensity, higher = more binding, comparable within an allelic series)	13 upbm affinity estimate (log intensity, higher = more binding, comparable within an allelic series)	12.5 upbm affinity estimate (log intensity, higher = more binding, comparable within an allelic series)	11.6 upbm affinity estimate (log intensity, higher = more binding, comparable within an allelic series)	13.5 upbm affinity estimate (log intensity, higher = more binding, comparable within an allelic series)	13.2 upbm affinity estimate (log intensity, higher = more binding, comparable within an allelic series)	10.7 upbm affinity estimate (log intensity, higher = more binding, comparable within an allelic series)	12.3 upbm affinity estimate (log intensity, higher = more binding, comparable within an allelic series)	–	–	–	–	–
CTCAAGTA	12.7 upbm affinity estimate (log intensity, higher = more binding, comparable within an allelic series)	12.7 upbm affinity estimate (log intensity, higher = more binding, comparable within an allelic series)	13.1 upbm affinity estimate (log intensity, higher = more binding, comparable within an allelic series)	12.6 upbm affinity estimate (log intensity, higher = more binding, comparable within an allelic series)	11.8 upbm affinity estimate (log intensity, higher = more binding, comparable within an allelic series)	13.6 upbm affinity estimate (log intensity, higher = more binding, comparable within an allelic series)	13.3 upbm affinity estimate (log intensity, higher = more binding, comparable within an allelic series)	10.8 upbm affinity estimate (log intensity, higher = more binding, comparable within an allelic series)	12.6 upbm affinity estimate (log intensity, higher = more binding, comparable within an allelic series)	–	–	–	–	–
ACACTTGA	13 upbm affinity estimate (log intensity, higher = more binding, comparable within an allelic series)	12.7 upbm affinity estimate (log intensity, higher = more binding, comparable within an allelic series)	13.2 upbm affinity estimate (log intensity, higher = more binding, comparable within an allelic series)	12.6 upbm affinity estimate (log intensity, higher = more binding, comparable within an allelic series)	12 upbm affinity estimate (log intensity, higher = more binding, comparable within an allelic series)	13.9 upbm affinity estimate (log intensity, higher = more binding, comparable within an allelic series)	13.4 upbm affinity estimate (log intensity, higher = more binding, comparable within an allelic series)	11.4 upbm affinity estimate (log intensity, higher = more binding, comparable within an allelic series)	12.9 upbm affinity estimate (log intensity, higher = more binding, comparable within an allelic series)	–	–	–	–	–
CCGACGCC	8.82 upbm affinity estimate (log intensity, higher = more binding, comparable within an allelic series)	–	–	–	–	8.94 upbm affinity estimate (log intensity, higher = more binding, comparable within an allelic series)	–	9.35 upbm affinity estimate (log intensity, higher = more binding, comparable within an allelic series)	8.73 upbm affinity estimate (log intensity, higher = more binding, comparable within an allelic series)	8.14 upbm affinity estimate (log intensity, higher = more binding, comparable within an allelic series)	8.37 upbm affinity estimate (log intensity, higher = more binding, comparable within an allelic series)	8.23 upbm affinity estimate (log intensity, higher = more binding, comparable within an allelic series)	10.5 upbm affinity estimate (log intensity, higher = more binding, comparable within an allelic series)	10.5 upbm affinity estimate (log intensity, higher = more binding, comparable within an allelic series)
AGTACTTG	12.5 upbm affinity estimate (log intensity, higher = more binding, comparable within an allelic series)	12.5 upbm affinity estimate (log intensity, higher = more binding, comparable within an allelic series)	12.9 upbm affinity estimate (log intensity, higher = more binding, comparable within an allelic series)	12.4 upbm affinity estimate (log intensity, higher = more binding, comparable within an allelic series)	11.6 upbm affinity estimate (log intensity, higher = more binding, comparable within an allelic series)	13.5 upbm affinity estimate (log intensity, higher = more binding, comparable within an allelic series)	13 upbm affinity estimate (log intensity, higher = more binding, comparable within an allelic series)	10.8 upbm affinity estimate (log intensity, higher = more binding, comparable within an allelic series)	12.3 upbm affinity estimate (log intensity, higher = more binding, comparable within an allelic series)	–	–	–	–	–
GTCAAGTA	12.3 upbm affinity estimate (log intensity, higher = more binding, comparable within an allelic series)	12.5 upbm affinity estimate (log intensity, higher = more binding, comparable within an allelic series)	12.8 upbm affinity estimate (log intensity, higher = more binding, comparable within an allelic series)	12.3 upbm affinity estimate (log intensity, higher = more binding, comparable within an allelic series)	–	13.4 upbm affinity estimate (log intensity, higher = more binding, comparable within an allelic series)	13 upbm affinity estimate (log intensity, higher = more binding, comparable within an allelic series)	10.5 upbm affinity estimate (log intensity, higher = more binding, comparable within an allelic series)	12.2 upbm affinity estimate (log intensity, higher = more binding, comparable within an allelic series)	–	–	–	–	–
CTGGCCAG	8.81 upbm affinity estimate (log intensity, higher = more binding, comparable within an allelic series)	–	–	–	–	–	–	–	8.9 upbm affinity estimate (log intensity, higher = more binding, comparable within an allelic series)	8.26 upbm affinity estimate (log intensity, higher = more binding, comparable within an allelic series)	8.37 upbm affinity estimate (log intensity, higher = more binding, comparable within an allelic series)	8.37 upbm affinity estimate (log intensity, higher = more binding, comparable within an allelic series)	–	–
CACTTCAA	12.4 upbm affinity estimate (log intensity, higher = more binding, comparable within an allelic series)	12.6 upbm affinity estimate (log intensity, higher = more binding, comparable within an allelic series)	13 upbm affinity estimate (log intensity, higher = more binding, comparable within an allelic series)	12.5 upbm affinity estimate (log intensity, higher = more binding, comparable within an allelic series)	11.6 upbm affinity estimate (log intensity, higher = more binding, comparable within an allelic series)	–	13.1 upbm affinity estimate (log intensity, higher = more binding, comparable within an allelic series)	10.9 upbm affinity estimate (log intensity, higher = more binding, comparable within an allelic series)	12.4 upbm affinity estimate (log intensity, higher = more binding, comparable within an allelic series)	–	–	–	–	–

Reference: publication PMC11006913
